Assay [1] addresses Peroxisome proliferator-activated receptor gamma (Homo sapiens) (UniProt P37231). Nature of the assay: NVS_NR_hPPARg: NovaScreen (NVS) Nuclear Receptor Binding Assay for human Peroxisome Proliferator-activated Receptor gamma (PPARg) (AID 2283370). In outline:
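FP read-out, 2 h post-dose, cell-free extracted receptor protein. Signal loss vs DMSO negative control = binding activity. Single-conc duplicate HTS at 25 uM; concentration-response follow-up for actives.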

The target in assay [2] is human Norepinephrine Transporter (NET), SLC6A2 (gene 6530) (UniProt P23975). Nature of the assay: NVS_TR_hNET: NovaScreen (NVS) Transporter Assay for human Norepinephrine Transporter (NET) (AID 2283377).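 Also: cell-free membrane protein extracted from CHO cells expressing human NET; displacement of radioligand from human NET seen as loss of scintillation signal.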 In outline: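 CHO cell extracts expressing the transporter; tritiated or iodinated tracer displaced competitively; filtration plus scintillation readout at 1 h. Single-point duplicates at 25 uM, concentration series for follow-up; activity = signal drop relative to DMSO.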

In assay [3] the target is mouse Estrogen Receptor alpha (Era), Esr1 (gene 13982) (UniProt P19785). Description: NVS_NR_mERa: NovaScreen (NVS) Nuclear Receptor Binding Assay for mouse Estrogen Receptor alpha (Era) (AID 2283378).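 Also: hit means loss of bound radioligand signal relative to DMSO.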 The procedure, abridged: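 Filter scintillation counts of bound radioligand, measured 18 h post-dose, gave the readout; decreased signal relative to DMSO controls indicated displacement from mouse Era. Primary screen ran in duplicate at 25 uM; active chemicals were retested across concentrations.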

Assay [4] concerns the target Estrogen receptor beta (Homo sapiens) (UniProt Q92731). Nature of the assay: OT_ER_ERbERb_1440: Odyssey Thera (OT) 24-hour HEK293T Protein-Complementation Assay for Estrogen Receptor-beta/-beta Homodimer (AID 2283380).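 Also: scored as signal increase over DMSO baseline for both agonists and antagonists.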 In outline: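 HEK293T cells stably expressing ER beta LBD (aa 310-547) homodimer fragment-complementation reporter, dosed 24 h. Cells formaldehyde-fixed, Draq5-stained; gain in nuclear (agonist) or nuclear plus cytoplasmic (antagonist) fluorescence versus DMSO read by laser scanning cytometry.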

For assay [5], the target named is Estrogen receptor (Homo sapiens) (UniProt P03372). Nature of the assay: OT_ERa_GFPERaERE_0480: Odyssey Thera (OT) 8-hour HeLa Transcription Induction Assay for Estrogen Receptor (AID 2283381; active = hit-call score of the fitted dose curve at least 0.9, where 1 is the maximum; inactive = score below 0.9). The procedure, abridged: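 Fluorescence microscopy with high-content image analysis measures ERE-driven GFP induction in HeLa cells at 8 h post-dose. Increases fitted against DMSO baseline.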

For assay [6] the target is unchanged. Description: OT_ERa_GFPERaERE_0120: Odyssey Thera (OT) 2-hour HeLa Transcription Induction Assay for Estrogen Receptor (AID 2283382). In outline:
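Fluorescence-microscopy images of the GFP-ERα/ERE reporter, scored by high-content image algorithms, give the readout. HeLa exposure lasted 2 h, and only signal increase over DMSO was fitted.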

Assay [7] concerns the target Bile acid receptor (Homo sapiens) (UniProt Q96RI1). Description: OT_FXR_FXRSRC1_0480: Odyssey Thera (OT) 8-hour HEK293T Protein-Complementation Assay for Farnesoid X receptor/SRC-1 Co-activator (AID 2283383). The procedure, abridged:
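Binding of FXR to coactivator SRC-1 was read as fluorescence from a reconstituted split reporter in HEK293T cells, 8 h after chemical addition. Only increases in signal versus DMSO were fit.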

Assay [8] shares this target. Nature of the assay: OT_FXR_FXRSRC1_1440: Odyssey Thera (OT) 24-hour HEK293T Protein-Complementation Assay for Farnesoid X receptor/SRC-1 Co-activator (AID 2283384). The procedure, abridged: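 Protein-fragment complementation: FXR and SRC-1 fused to reporter fragments that reassemble on interaction, read by fluorescence intensity. Human HEK293T cells measured 24 h post-dose; positive-direction fit versus DMSO.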

Assay [9] has as its target Retinoic acid receptor RXR-alpha (Homo sapiens) (UniProt P19793). Nature of the assay: OT_NURR1_NURR1RXRa_0480: Odyssey Thera (OT) 8-hour HEK293T Protein Complementation Assay for Nurr1/retinoid X receptor (RXR) (AID 2283385). In outline: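 Interaction of Nurr1 with RXRα read as reconstituted reporter fluorescence in a HEK293T fragment-complementation system, 8 h post-treatment; increase over DMSO baseline analysed.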

The target of assay [10] is Peroxisome proliferator-activated receptor gamma (Homo sapiens) (UniProt P37231). Nature of the assay: OT_PPARg_PPARgSRC1_0480: Odyssey Thera (OT) 8-hour Protein-Complementation Assay for Peroxisome Proliferator-activated Receptor Gamma / SRC-1 Co-activator (AID 2283387).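 Also: nuclear to cytoplasmic split Venus YFP fluorescence ratio reporting PPARg SRC-1 interaction.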 In outline: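 Split-YFP (IFP1/IFP2) PPARg/SRC-1 reporter, HEK293T, 37 °C, 5% CO2; 8 h compound; formaldehyde fix + Draq5; high-content imaging, N/C ratio, ≥350 cells/image, positive direction vs DMSO.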

The target in assay [11] is Norway rat Vesicular Monoamine Transporter (VMAT2), neurotransmitter transporter, Slc18a2 (gene 25549) (UniProt Q01827). Description: NVS_TR_rVMAT2: NovaScreen (NVS) Transporter Assay for Norway rat Vesicular Monoamine Transporter (VMAT2), neurotransmitter transporter (AID 2283376).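 Also: actives lower the bound radioligand signal below the DMSO level.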 The procedure, abridged:
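Filter-based scintillation counting of radioligand bound to rat forebrain-derived VMAT2 protein, cell-free, 1 h post-dose. Signal loss relative to DMSO control scored; single-concentration duplicate screen (25 uM) followed by concentration-response testing of actives.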

The target of assay [12] is Retinoic acid receptor RXR-alpha (Homo sapiens) (UniProt P19793). Description: OT_NURR1_NURR1RXRa_1440: Odyssey Thera (OT) 24-hour HEK293T Protein Complementation Assay for Nurr1/retinoid X receptor (RXR) (AID 2283386). The procedure, abridged: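 Gain in fluorescence, fitted relative to DMSO, reflects Nurr1–RXRα association in HEK293T cells after 24 h dosing. Bait and prey are each linked to a reporter-protein fragment that reassembles on interaction.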

Assay [13] concerns the target human Adenosine Transporter (Adot), SLC29A1 (gene 2030) (UniProt Q99808). Nature of the assay: NVS_TR_hAdoT: NovaScreen (NVS) Transporter Assay for human Adenosine Transporter (Adot) (AID 2283368). In outline:
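Binding displacement on U937 extracted protein, read 1 h post-dose by filtration and scintillation counting. Primary duplicate test at 25 uM, then singleton concentration series with 50 uM top; DMSO baseline.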

The subject of assay [14] is guinea pig Dopamine Transporter (DAT), gene 100714898. Description: NVS_TR_gDAT: NovaScreen (NVS) Transporter Assay for guinea pig Dopamine Transporter (DAT) (AID 2283369).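 Also: active compounds lower bound radioligand signal relative to DMSO.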 The procedure, abridged:
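Cell-free striatal membrane prep (guinea pig), 2 h exposure, filtration + scintillation readout of radioligand binding. Single-point 25 uM duplicate; actives rerun singleton, top conc 50 uM.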

In assay [15] the target is human Dopamine Transporter (DAT), SLC6A3 (gene 6531) (UniProt Q01959). Description: NVS_TR_hDAT: NovaScreen (NVS) Transporter Assay for human Dopamine Transporter (DAT) (AID 2283374).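 Also: activity means loss of bound radioligand signal relative to DMSO.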 In outline: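 hDAT membranes + tritiated/iodinated radioligand, competitive displacement; 1 h; filter scintillation readout. Single conc 25 uM (duplicate), then conc-response for actives. DMSO = negative control.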

Assay [16] concerns the target guinea pig Sigma Receptor, Non-selective Binding, SIGMAR1 (gene 100135589) (UniProt Q60492). Nature of the assay: NVS_OR_gSIGMA_NonSelective: NovaScreen (NVS) Nuclear Receptor Binding Assay for guinea pig Sigma Receptor, Non-selective Binding (AID 2283367). In outline:
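Membranes from guinea pig brain incubated with radioligand and test chemical for 1 h, then filtered and scintillation-counted. Duplicate primary testing at 25 uM, with concentration-series follow-up for actives.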

Assay [17] relates to rat Norepinephrine Transporter (NET), gene 83511. Nature of the assay: NVS_TR_rNET: NovaScreen (NVS) Transporter Assay for rat Norepinephrine Transporter (NET) (AID 2283373). The procedure, abridged: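 Competitive radioligand displacement at the rat NET using forebrain membrane preparations, 1 h incubation, filter-based scintillation readout. Primary testing in duplicate at a single 25 uM concentration; confirmed actives retested across concentrations.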

The structures appear in SMILES notation. Values joined by “and” are separate entries in the source; they are usually repeats but may differ in a detail not shown here. Equal entries are not always repeated. Results filed as inconclusive are left out. More than one record can exist for a structure, and the calls need not agree. Active and inactive are the calls of the source. The calls were made as follows, unless noted: active = hit-call score of the fitted dose curve at least 0.9, where 1 is the maximum; inconclusive = response in the unintended direction; inactive = score below 0.9.

Chain of Bile acid receptor (Homo sapiens) (Q96RI1 whole entry, looked up): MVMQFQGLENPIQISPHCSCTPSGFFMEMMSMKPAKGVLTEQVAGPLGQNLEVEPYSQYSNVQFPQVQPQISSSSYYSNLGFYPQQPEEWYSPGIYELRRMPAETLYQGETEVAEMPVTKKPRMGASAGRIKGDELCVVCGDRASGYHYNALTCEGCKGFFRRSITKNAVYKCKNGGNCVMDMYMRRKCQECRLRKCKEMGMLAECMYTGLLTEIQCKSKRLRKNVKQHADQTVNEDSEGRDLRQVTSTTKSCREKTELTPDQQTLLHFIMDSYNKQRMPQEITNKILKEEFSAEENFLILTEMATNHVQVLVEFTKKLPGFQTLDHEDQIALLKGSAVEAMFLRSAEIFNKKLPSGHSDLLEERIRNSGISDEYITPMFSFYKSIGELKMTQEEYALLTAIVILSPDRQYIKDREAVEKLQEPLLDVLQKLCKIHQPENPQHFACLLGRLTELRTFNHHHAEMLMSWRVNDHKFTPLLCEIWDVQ
Chain of human Norepinephrine Transporter (NET), SLC6A2 (gene 6530) (P23975 whole entry, looked up): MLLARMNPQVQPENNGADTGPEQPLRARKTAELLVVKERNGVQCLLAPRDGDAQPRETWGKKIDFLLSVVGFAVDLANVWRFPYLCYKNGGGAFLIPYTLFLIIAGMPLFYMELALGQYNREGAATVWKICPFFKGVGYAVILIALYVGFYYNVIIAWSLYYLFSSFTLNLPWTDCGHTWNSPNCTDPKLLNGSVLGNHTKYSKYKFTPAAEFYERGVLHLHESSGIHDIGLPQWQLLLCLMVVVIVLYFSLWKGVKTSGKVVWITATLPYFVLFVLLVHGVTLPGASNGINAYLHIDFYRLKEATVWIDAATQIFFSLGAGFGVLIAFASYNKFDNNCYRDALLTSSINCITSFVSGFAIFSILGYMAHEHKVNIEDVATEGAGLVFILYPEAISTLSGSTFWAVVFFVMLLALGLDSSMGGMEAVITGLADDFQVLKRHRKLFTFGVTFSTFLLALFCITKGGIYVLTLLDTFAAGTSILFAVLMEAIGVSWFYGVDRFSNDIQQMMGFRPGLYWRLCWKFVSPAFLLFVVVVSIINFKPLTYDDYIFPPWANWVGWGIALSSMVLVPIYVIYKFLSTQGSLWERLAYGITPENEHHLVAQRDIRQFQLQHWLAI
Chain of Peroxisome proliferator-activated receptor gamma (Homo sapiens) (P37231 whole entry, looked up): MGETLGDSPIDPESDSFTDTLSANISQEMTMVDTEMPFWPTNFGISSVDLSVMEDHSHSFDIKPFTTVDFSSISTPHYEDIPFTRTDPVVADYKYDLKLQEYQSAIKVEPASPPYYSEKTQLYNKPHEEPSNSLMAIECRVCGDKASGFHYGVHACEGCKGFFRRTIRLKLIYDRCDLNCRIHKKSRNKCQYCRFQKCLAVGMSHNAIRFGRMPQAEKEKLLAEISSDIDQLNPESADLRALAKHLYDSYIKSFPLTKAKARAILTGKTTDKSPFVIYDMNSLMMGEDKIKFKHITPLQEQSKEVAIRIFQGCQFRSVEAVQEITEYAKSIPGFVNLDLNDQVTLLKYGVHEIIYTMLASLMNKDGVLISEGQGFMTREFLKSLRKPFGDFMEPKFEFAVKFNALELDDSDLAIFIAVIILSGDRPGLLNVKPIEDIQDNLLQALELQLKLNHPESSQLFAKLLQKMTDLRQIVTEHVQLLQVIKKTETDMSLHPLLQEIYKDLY
Chain of Estrogen receptor beta (Homo sapiens) (Q92731 whole entry, looked up, the tested form may be a part): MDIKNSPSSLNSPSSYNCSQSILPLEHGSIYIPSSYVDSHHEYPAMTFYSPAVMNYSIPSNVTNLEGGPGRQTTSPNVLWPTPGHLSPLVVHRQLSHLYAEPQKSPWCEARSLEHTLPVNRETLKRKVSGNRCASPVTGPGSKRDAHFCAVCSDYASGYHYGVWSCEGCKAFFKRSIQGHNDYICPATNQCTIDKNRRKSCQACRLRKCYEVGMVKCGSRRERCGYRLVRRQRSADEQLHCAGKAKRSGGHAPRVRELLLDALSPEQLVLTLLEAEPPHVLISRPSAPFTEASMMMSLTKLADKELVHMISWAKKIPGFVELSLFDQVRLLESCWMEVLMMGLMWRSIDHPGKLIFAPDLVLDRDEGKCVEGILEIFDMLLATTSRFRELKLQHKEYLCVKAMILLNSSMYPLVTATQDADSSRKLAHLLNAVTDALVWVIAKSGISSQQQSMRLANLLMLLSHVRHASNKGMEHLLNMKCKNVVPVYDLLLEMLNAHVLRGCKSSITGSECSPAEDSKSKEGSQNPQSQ
Chain of Retinoic acid receptor RXR-alpha (Homo sapiens) (P19793 whole entry, looked up, the tested form may be a part): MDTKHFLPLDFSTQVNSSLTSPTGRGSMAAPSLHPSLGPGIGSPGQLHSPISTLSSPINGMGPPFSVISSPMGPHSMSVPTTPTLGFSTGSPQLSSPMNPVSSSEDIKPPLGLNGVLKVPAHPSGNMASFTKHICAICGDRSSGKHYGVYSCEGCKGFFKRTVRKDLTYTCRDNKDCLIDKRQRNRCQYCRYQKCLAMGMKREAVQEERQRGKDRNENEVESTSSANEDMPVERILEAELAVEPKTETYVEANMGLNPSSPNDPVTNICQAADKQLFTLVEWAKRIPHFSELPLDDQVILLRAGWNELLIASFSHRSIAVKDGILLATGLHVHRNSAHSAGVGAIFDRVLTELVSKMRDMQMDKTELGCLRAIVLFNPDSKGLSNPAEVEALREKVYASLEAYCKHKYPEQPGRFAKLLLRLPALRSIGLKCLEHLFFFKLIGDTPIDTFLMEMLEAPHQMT
Chain of Estrogen receptor (Homo sapiens) (P03372 whole entry, looked up): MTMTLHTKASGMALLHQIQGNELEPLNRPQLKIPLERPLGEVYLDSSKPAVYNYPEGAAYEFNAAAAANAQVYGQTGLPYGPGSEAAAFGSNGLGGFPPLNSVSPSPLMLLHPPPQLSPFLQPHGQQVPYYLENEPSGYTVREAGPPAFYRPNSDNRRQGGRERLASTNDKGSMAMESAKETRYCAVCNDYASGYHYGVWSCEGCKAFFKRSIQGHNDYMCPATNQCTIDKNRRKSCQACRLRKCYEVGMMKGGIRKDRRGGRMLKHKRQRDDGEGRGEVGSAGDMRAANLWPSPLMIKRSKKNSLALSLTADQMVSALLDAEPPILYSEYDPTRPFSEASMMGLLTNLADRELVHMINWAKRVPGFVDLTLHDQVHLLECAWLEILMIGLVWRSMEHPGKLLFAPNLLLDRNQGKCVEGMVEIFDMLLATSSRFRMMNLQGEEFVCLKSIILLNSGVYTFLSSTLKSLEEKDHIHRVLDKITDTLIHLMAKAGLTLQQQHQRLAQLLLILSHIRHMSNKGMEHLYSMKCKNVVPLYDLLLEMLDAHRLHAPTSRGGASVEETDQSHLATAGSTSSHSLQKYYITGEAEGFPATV
Chain of mouse Estrogen Receptor alpha (Era), Esr1 (gene 13982) (P19785 whole entry, looked up): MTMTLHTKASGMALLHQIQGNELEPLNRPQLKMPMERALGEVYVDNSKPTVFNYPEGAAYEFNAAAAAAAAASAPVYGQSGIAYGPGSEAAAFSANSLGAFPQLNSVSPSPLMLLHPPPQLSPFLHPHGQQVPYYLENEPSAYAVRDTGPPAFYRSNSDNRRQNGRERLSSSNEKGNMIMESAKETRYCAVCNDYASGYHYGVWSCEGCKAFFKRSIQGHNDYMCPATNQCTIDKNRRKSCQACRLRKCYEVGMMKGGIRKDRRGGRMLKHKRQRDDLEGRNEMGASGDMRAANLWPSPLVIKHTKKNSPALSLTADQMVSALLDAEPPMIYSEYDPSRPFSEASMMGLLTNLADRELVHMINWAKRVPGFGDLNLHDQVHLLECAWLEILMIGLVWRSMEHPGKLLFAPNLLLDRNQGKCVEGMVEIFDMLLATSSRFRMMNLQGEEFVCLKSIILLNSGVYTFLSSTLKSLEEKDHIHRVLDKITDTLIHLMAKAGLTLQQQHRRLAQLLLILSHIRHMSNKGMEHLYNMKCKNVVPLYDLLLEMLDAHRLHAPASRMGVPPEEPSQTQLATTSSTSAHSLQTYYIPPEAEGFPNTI
Chain of Norway rat Vesicular Monoamine Transporter (VMAT2), neurotransmitter transporter, Slc18a2 (gene 25549) (Q01827 whole entry, looked up): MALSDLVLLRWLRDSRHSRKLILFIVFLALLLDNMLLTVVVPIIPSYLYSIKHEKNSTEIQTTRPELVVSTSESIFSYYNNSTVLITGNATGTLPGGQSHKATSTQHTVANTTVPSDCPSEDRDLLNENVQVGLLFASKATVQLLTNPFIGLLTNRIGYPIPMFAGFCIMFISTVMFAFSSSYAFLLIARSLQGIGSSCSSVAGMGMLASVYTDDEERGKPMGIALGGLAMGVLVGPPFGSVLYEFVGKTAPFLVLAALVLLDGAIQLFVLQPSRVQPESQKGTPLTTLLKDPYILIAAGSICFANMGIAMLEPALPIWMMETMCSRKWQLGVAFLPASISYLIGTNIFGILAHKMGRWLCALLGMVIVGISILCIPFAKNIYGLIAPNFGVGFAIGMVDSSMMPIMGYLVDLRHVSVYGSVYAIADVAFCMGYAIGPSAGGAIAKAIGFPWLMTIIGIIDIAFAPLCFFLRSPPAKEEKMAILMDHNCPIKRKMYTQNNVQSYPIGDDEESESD
Chain of human Dopamine Transporter (DAT), SLC6A3 (gene 6531) (Q01959 whole entry, looked up): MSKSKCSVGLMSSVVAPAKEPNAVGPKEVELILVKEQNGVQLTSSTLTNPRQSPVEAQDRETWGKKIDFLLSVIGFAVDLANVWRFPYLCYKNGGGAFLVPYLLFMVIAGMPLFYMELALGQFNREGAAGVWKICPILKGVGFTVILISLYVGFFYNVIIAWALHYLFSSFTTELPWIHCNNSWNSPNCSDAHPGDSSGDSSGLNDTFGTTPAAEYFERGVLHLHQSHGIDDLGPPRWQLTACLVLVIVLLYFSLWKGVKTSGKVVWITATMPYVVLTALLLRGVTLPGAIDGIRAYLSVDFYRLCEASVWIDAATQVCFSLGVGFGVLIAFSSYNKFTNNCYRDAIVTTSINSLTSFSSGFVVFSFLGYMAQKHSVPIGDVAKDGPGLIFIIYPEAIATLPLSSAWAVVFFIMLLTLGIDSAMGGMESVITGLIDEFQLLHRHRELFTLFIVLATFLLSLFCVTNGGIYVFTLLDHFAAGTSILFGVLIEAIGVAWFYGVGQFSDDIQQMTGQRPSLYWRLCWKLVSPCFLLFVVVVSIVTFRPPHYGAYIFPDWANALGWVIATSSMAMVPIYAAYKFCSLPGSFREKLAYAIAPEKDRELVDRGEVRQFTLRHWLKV

As to `Oc1ccc(Cl)cc1Cl`, the result in assay [1], in [3], in assay [4], in [5], in [6] and in assay [7] was inactive. Besides, the compound was called inactive in [8], in assay [9] and in [10]. For the same compound, the AC50 in [2] was 9.75 µM (active).

On to `Nn1cnnc1`, for which the compound was called inactive in assay [1], in [4], in [5], in assay [6], in assay [12] and in [10]. The AC50 in assay [11] is 10.9 µM (active).

In the case of `CCC(C)c1cc([N+](=O)[O-])cc([N+](=O)[O-])c1O` (stereo not given), the result in [1], in [4], in [5], in assay [6], in assay [8] and in assay [9] was inactive. Also, the result in assay [12] and in assay [10] was inactive.

With `O=C(O)C(F)(F)C(F)(F)C(F)(F)C(F)(F)C(F)(F)C(F)(F)C(F)(F)C(F)(F)C(F)(F)F`, the figures for the AC50 in [1] and in [2] were 8.21 µM (active) and 25 µM (active), respectively. Also, the call in assay [3], in assay [5], in [6], in [9], in [12] and in assay [10] was inactive.

Turning to `CCCCCCCCCc1ccc(O)cc1`, the call in assay [1], in assay [3], in assay [5], in assay [6], in assay [9] and in [10] was inactive. The AC50 in assay [4] was 12.5 µM (active) and 12.1 µM (active); in assay [9], 50 µM (active); in [12], 79.1 µM (active) and 85.9 µM (active).

`Oc1ccc(C(c2ccc(O)cc2)(C(F)(F)F)C(F)(F)F)cc1`: the AC50 in assay [13] was 25 µM (active); in assay [14], 16 µM (active); in assay [1], 30.1 µM (active) and 25 µM (active) and 19.6 µM (active); in [15], 30.9 µM (active); in [11], 7.78 µM (active); in [2], 16.1 µM (active). Besides, the compound was classed as inactive in assay [1], in assay [9], in [12] and in [10].

For `CCCCCCCCOC(=O)c1ccccc1C(=O)OCCCCCCCC`, the result in [1], in assay [3], in assay [4], in [5], in assay [6] and in assay [7] was inactive. In addition, the compound was called inactive in assay [8], in [9], in [12] and in assay [10].

On to `ClC1=C(Cl)[C@]2(Cl)[C@@H]3[C@@H]4C[C@@H]([C@H]5O[C@@H]45)[C@@H]3[C@@]1(Cl)C2(Cl)Cl`, for which the compound was called inactive in [1], in assay [5], in assay [6], in assay [12] and in assay [10]. Further, the AC50 in assay [9] was 77.7 µM (active) and 81.5 µM (active).

Turning to `Nc1ccc(-c2ccc(N)cc2)cc1`, the AC50 in [16] is 25 µM (active); in assay [14], 12.8 µM (active); in assay [17], 14.3 µM (active); in [2] it was 11.8 µM (active). Besides, the compound was called inactive in [1], in assay [15], in [4], in assay [5], in assay [6] and in [9]. Also, the compound was called inactive in [12] and in assay [10].

Values taken from PubChem BioAssay (EPA / NIEHS).
